Data published in PubChem BioAssay (EPA / NIEHS).
Activity calls are given as the source filed them. Rule for the calls: active = hit-call score of the fitted dose curve at least 0.9, where 1 is the maximum; inactive = score below 0.9.

Tests used:
[1] = ATG_CRE_CIS: Attagene CIS-FACTORIAL HepG2 Assay for human cAMP Responsive Element (CRE) binding protein 3 (AID 2282926); details: HepG2 CRE cis-reporter, Attagene multiplexed mRNA; actives raise or lower the signal
Outline: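 HepG2 cells transiently transfected with cis-element-driven multiple reporter transcription units; CRE reporter mRNA measured 24 h after dosing by RT-PCR, 6-FAM labelling, HpaI digestion and capillary electrophoresis. Bidirectional fit versus DMSO baseline.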

[2] = target: CCAAT/enhancer-binding protein beta (Homo sapiens) (UniProt P17676); assay: ATG_C_EBP_CIS: Attagene CIS-FACTORIAL HepG2 Assay for human CCAAT/Enhancer Binding Protein (C/EBP) beta (AID 2282927); details: HepG2 Attagene cis-factorial transcription factor reporter; actives raise or lower the signal
Outline: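 Chemical-treated HepG2 cells (24 h) bearing cis-regulated reporter constructs were processed for total RNA, then reverse transcription, PCR amplification, fluorescent primer extension and fragment analysis; gain- and loss-of-signal were fitted against DMSO.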

[3] = ATG_DR4_LXR_CIS: Attagene CIS-FACTORIAL HepG2 Assay for human Liver X Receptor (LXR), DR4 submotif (AID 2282929); details: HepG2 Attagene DR4 cis-reporter, mRNA transcription; actives raise or lower the signal
Outline: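 The endpoint is DR4-element-driven reporter transcripts after 24 h chemical exposure of transfected HepG2 cells. These were measured via RT-PCR and capillary electrophoresis, and gain or loss of signal was fitted relative to DMSO controls.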

[4] = target: Aryl hydrocarbon receptor (Homo sapiens) (UniProt P35869); assay: ATG_Ahr_CIS: Attagene CIS-FACTORIAL HepG2 Assay for human Aryl Hydrocarbon Receptor (Ahr) (AID 2282930); details: HepG2 AhR cis-factorial reporter transcription; actives raise or lower the signal
Outline: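 Following 24 h of chemical dosing, transfected HepG2 liver cells with cis-driven reporter units were lysed for RNA; reporter mRNA was quantified via RT-PCR and capillary electrophoresis, and responses fitted bidirectionally from DMSO.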

[5] = ATG_AP_2_CIS: Attagene CIS-FACTORIAL HepG2 Assay for human Activator Protein 2 (AP-2) (AID 2282932); details: HepG2 AP-2 cis-reporter, Attagene transcription factor profiling; actives raise or lower the signal
Outline: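 HepG2 cells were transiently transfected with multiple cis-promoter reporter transcription units and dosed for 24 h. Reporter mRNA was measured by RT-PCR with capillary electrophoresis fluorescence; bidirectional fits relative to DMSO baseline.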

[6] = ATG_BRE_CIS: Attagene CIS-FACTORIAL HepG2 Assay for human Bone Morphogenetic Protein (BMP) Response Element (BRE) (AID 2282933); details: HepG2 BMP response element reporter, Attagene transcription factor profiling; actives raise or lower the signal
Outline: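 Fluorescence-labelled reporter cDNA fragments, separated by capillary electrophoresis, gave the signal for this component of a 52-readout multiplex. HepG2 cells were transfected, exposed to chemicals for 24 h, and compared with DMSO using bidirectional fitting.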

[7] = ATG_AP_1_CIS: Attagene CIS-FACTORIAL HepG2 Assay for human Activator Protein 1 (AP-1) (AID 2282931); details: HepG2 Attagene cis-factorial AP-1 reporter mRNA; actives raise or lower the signal
Outline: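 Readout is reporter transcript level from endogenous transcription factor activity, quantified by RT-PCR with fluorescent primer extension and capillary electrophoresis. Transiently transfected HepG2 cells, 24 h exposure. Curves fitted both directions versus DMSO.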

[8] = ATG_CMV_CIS: Attagene CIS-FACTORIAL HepG2 Assay for human CMV (Internal Marker) (AID 2282928); details: HepG2 CMV promoter reporter, transcription factor profiling; actives raise or lower the signal;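 note: endpoint acts as a background internal control marker rather than a target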
Outline: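 Cell system: HepG2, transiently transfected multiple reporter units under cis promoters. Exposure: 24 h. Detection: RT-PCR, FAM labeling, HpaI digestion, capillary electrophoresis. Analysis: bidirectional, DMSO baseline.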

[9] = target: Retinoic acid receptor alpha (Homo sapiens) (UniProt P10276); assay: ATG_DR5_RAR_CIS: Attagene CIS-FACTORIAL HepG2 Assay for human Retinoic Acid Receptor Alpha (RARE), DR5 submotif (AID 2282934); details: HepG2 Attagene cis-factorial RARE DR5 reporter, mRNA; actives raise or lower the signal
Outline: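 Transfected HepG2 reporter cells are exposed to chemicals for 24 h. Then RNA is extracted and the DR5 element reporter transcript is measured by RT-PCR and capillary electrophoresis, with bidirectional curve fitting relative to DMSO.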

Measured: AC50

Sequence of Aryl hydrocarbon receptor (Homo sapiens) (P35869 whole entry, looked up): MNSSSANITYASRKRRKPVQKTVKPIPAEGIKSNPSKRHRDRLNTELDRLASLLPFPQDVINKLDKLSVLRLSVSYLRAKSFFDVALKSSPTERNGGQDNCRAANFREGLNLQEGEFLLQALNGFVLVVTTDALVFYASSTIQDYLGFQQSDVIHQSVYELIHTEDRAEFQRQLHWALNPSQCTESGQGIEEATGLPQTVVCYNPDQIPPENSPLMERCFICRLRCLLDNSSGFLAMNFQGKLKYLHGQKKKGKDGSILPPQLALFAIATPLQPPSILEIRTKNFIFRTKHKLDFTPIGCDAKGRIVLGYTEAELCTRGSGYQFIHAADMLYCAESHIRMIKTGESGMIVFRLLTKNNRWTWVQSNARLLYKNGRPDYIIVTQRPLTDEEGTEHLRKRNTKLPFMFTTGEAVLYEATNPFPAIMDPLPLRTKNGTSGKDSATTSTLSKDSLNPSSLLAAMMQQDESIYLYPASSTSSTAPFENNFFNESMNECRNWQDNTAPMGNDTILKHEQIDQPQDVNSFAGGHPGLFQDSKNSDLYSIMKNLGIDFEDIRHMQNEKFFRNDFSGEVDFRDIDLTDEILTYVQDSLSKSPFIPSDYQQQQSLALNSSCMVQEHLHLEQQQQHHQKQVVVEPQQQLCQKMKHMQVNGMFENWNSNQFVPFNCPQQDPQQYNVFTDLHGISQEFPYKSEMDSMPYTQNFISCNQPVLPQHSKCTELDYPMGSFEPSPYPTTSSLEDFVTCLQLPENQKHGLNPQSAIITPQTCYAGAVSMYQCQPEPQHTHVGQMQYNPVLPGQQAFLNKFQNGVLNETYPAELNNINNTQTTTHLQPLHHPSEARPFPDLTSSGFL
Sequence of CCAAT/enhancer-binding protein beta (Homo sapiens) (P17676 whole entry, looked up, the tested form may be a part): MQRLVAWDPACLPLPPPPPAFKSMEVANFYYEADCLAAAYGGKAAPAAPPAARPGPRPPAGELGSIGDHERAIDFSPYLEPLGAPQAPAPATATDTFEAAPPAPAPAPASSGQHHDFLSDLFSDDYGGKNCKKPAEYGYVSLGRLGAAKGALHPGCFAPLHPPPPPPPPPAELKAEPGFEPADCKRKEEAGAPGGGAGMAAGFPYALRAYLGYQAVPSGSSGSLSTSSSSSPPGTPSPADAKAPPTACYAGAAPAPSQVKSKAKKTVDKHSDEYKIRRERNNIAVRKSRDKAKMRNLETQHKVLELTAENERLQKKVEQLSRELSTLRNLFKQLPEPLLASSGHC
Sequence of Retinoic acid receptor alpha (Homo sapiens) (P10276 whole entry, looked up): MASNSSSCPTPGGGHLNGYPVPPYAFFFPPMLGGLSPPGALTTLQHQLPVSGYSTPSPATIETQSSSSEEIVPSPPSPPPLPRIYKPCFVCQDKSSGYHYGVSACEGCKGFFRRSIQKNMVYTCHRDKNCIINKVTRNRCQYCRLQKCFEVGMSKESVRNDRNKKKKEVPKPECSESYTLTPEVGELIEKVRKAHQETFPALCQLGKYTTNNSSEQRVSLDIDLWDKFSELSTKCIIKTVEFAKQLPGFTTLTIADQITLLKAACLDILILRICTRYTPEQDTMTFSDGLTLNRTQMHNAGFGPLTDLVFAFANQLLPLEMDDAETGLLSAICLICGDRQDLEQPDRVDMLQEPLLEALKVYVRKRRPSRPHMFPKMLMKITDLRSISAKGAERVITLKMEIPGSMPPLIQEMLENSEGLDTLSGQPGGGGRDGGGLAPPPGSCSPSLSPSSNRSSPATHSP

COc1ccccc1O
not listed: [7] | [8] | [9]
inactive: all other assays above

C=CC(=O)OCC(CO)(COC(=O)C=C)COC(=O)C=C
inactive: [2] | [4]
active: [1] 163 µM | [3] 18 µM | [5] 27.8 µM | [6] 100 µM

CC(C)C(=O)OCC=Cc1ccccc1
inactive: [1] | [2] | [4] | [7] | [5]

ClCCOCCOCCCl
not listed: [7] | [8] | [9]
inactive: all other assays above

CCCCCCCCCO
not listed: [8] | [9]
inactive: all other assays above

CCCO
not listed: [2] | [6] | [9]
inactive: all other assays above

OC[C@@H](O)[C@H](O)[C@@H](O)[C@@H](O)CO
not listed: [8]
inactive: all other assays above

c1ccc2c(c1)-c1ccc3ccc4cccc5cc-2c1c3c45
inactive: [1] | [2] | [7] | [5]
active: [4] 0.543 µM

Cc1ccc(C(C)(C)O)cc1
not listed: [2] | [6] | [9]
inactive: all other assays above

CCCCOC(=O)C(C)OC(=O)CCC (configuration not stated)
not listed: [8]
inactive: all other assays above

C=C(C)C(N)=O
not listed: [8]
inactive: all other assays above

O=C(O)c1ccccc1O
inactive: [1] | [2] | [5] | [6]

CC(C)=CCCC(C)=CC(=O)O
not listed: [3] | [8] | [9]
inactive: all other assays above

CCCCCCOc1ccc(O)cc1
active: [3] 44.1 µM
not listed: [8]
inactive: all other assays above

OC[C@H]1O[C@@H](O[C@H]2[C@H](O)[C@@H](O)[C@H](O)O[C@@H]2CO)[C@H](O)[C@@H](O)[C@H]1O
not listed: [4] | [7] | [8]
inactive: all other assays above

CCCCCCCCSCc1cc(C)c(O)c(CSCCCCCCCC)c1
not listed: [8] | [9]
inactive: all other assays above

Nc1ccc(O)c(N)c1
active: [4] 14.5 µM | [6] 42.2 µM
not listed: [8]
inactive: all other assays above

C=C(C)CCCC(C)CCO (configuration not stated)
not listed: [8] | [9]
inactive: all other assays above

CC(C)CCCC(C)(C)O
not listed: [7] | [8] | [9]
inactive: all other assays above

CCCCCC1CCC(=O)O1 (configuration not stated)
inactive: [1] | [2] | [7] | [5]

CCCCCCCC1CCCC1=O (configuration not stated)
not listed: [6] | [7] | [8]
inactive: all other assays above

O=C(O)C1=NN(c2ccc(S(=O)(=O)O)cc2)C(=O)C1
not listed: [8]
inactive: all other assays above

O=S1(=O)CC(Cl)(Cl)C(Cl)(Cl)C1
inactive: [1] | [2] | [4] | [7] | [5]

CCCc1ccc(N)cc1
not listed: [7] | [8] | [9]
inactive: all other assays above

C=CC(C)(CCC=C(C)C)OC(=O)CC (configuration not stated)
not listed: [8] | [9]
inactive: all other assays above

C=C(C)C(=O)OCCC(C)OC(=O)C(=C)C (configuration not stated)
not listed: [4] | [8]
inactive: all other assays above

CC1=CC(C)C(C=O)C(C)C1 (configuration not stated) (tested in a mixture with another compound)
not listed: [7] | [8] | [9]
inactive: all other assays above

CC(=O)OC(C)(C)C1CC=C(C)CC1 (configuration not stated)
active: [4] 8.48 µM
inactive: [1] | [8] | [3] | [7] | [5]

[Cu+]
active: [4] 15 µM
not listed: [3] | [8]
inactive: all other assays above

S=c1[nH][nH]c(=S)s1
not listed: [2] | [6] | [9]
inactive: all other assays above

CC(C)(CO)CO
not listed: [2] | [9]
inactive: all other assays above

c1ccc(Cc2ccccc2)cc1
not listed: [2] | [9]
inactive: all other assays above

COc1ccc(C(C)=O)cc1
not listed: [2] | [9]
inactive: all other assays above

CCCCCCCCCCO[C@@H]1O[C@H](CO)[C@@H](O)[C@H](O)[C@H]1O
active: [3] 125 µM
not listed: [2]
inactive: all other assays above

COC(=O)c1ccc(C(=O)OC)cc1
not listed: [2]
inactive: all other assays above

CCCCOCCOCCO
not listed: [2]
inactive: all other assays above

CCCCCCCCCOS(=O)(=O)O
inactive: [1] | [4] | [7] | [5] | [6]
active: [3] 78.7 µM

N=C1N=C(N)c2ccccc21
not listed: [2] | [3] | [9]
inactive: all other assays above

CC(=O)c1ccc(O)cc1
inactive: [1] | [8] | [4] | [5]

C=CCOC(=O)/C=C\C(=O)OCC=C
inactive: [6]
active: [1] 27.1 µM | [8] 63.8 µM | [4] 61.2 µM | [5] 21.7 µM

O=C(O)c1cc2ccccc2cc1O
active: [4] 4.5 µM
not listed: [2]
inactive: all other assays above

COc1ccc2[nH]cc(CCNC(C)=O)c2c1
not listed: [2] | [9]
inactive: all other assays above

CC1(C)CC(N)CC(C)(CN)C1 (configuration not stated)
not listed: [2] | [4]
inactive: all other assays above

CC(=O)C1C(=O)C=C(C)OC1=O (configuration not stated)
not listed: [2] | [4]
inactive: all other assays above

CCCCCCCOC(C)=O
not listed: [2] | [3]
inactive: all other assays above

CC(C)(C)c1cc(CCC(=O)OCCSCCOC(=O)CCc2cc(C(C)(C)C)c(O)c(C(C)(C)C)c2)cc(C(C)(C)C)c1O
inactive: [1] | [8] | [4] | [5] | [6]

CC1=CCC(C(C)(C)O)CC1 (configuration not stated)
not listed: [2] | [9]
inactive: all other assays above

CCOC(=O)C(=O)OCC
not listed: [2] | [3] | [4]
inactive: all other assays above

CC(=O)CCC(=O)O
not listed: [2] | [9]
inactive: all other assays above

CCCC1CCC(=O)CC1
active: [4] 44.4 µM
not listed: [2] | [9]
inactive: all other assays above

CCCc1ccc(O)cc1
active: [3] 70.5 µM
not listed: [2] | [4]
inactive: all other assays above

CC(C)Cc1ccc(C(C)C(=O)O)cc1 (configuration not stated)
not listed: [2]
inactive: all other assays above

C=C1CC[C@H]2O[C@]2(C)CC[C@@H]2[C@@H]1CC2(C)C
active: [8] 191 µM
not listed: [2] | [9]
inactive: all other assays above

CC(=O)N(C)C
inactive: [8] | [3] | [4] | [5] | [9]

CCCCCCCCCCCCOCCOS(=O)(=O)O
inactive: [1] | [4] | [5]

CCCCCCCCCCCCOC(C)=O
not listed: [2] | [3] | [6]
inactive: all other assays above

c1ccc(OCCOc2ccccc2)cc1
inactive: [1] | [8] | [3] | [5] | [6]
active: [4] 0.142 µM

Nc1ccc(N)c([N+](=O)[O-])c1
inactive: [2] | [5] | [6]
active: [4] 3.14 µM [middle of 5 runs]

CCCCC/C=C\C=C\C(=O)OCC
inactive: [5] | [6]
active: [1] 58.8 µM | [8] 123 µM | [3] 55.1 µM

CNC(=C[N+](=O)[O-])NCCSCc1ccc(CN(C)C)o1
inactive: [1] | [3] | [4] | [5]

CC(=O)CC(C)(C)C1CCCCC1
not listed: [2]
inactive: all other assays above

COC(=O)c1cccc(C(=O)OC)c1
active: [4] 71.4 µM
not listed: [2]
inactive: all other assays above

CC(C)(O)CCc1ccccc1
not listed: [2] | [4] | [7]
inactive: all other assays above
